# Test results published in PubChem BioAssay (NCI).
# About 83,000 compounds went through this panel and 20% of them were active in at least one assay; those are over-represented in the sample as a whole.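 96-well plates, one dose, 48 hours. Percent growth reported; active if below 10.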 The source made the active and inactive calls.
# Test system: HL-60(TB) leukemia
# Assay: NCI-60 one-dose screen, 48 h (100 = growth as untreated, 0 = no growth, -100 = all killed)
# Settings: 10 µM unless noted
row,SMILES,growth
1,N#Cc1ccc(C2C3=C(CCCC3=O)OC3=C2C(=O)c2ccccc2C3=O)cc1 (stereo unspecified),-21.4% (active)
2,CCN1C(=O)N(CC)C2C1NN=c1s/c(=C\c3ccc(Br)cc3)c(=O)n12 (stereo unspecified),-30.5% (active)
3,Cc1ncc(C(=O)Nc2ccc(CN3CCN(C)CC3)c(C(F)(F)F)c2)cc1C#Cc1c(N)ncc2ccc(C#N)cc12,45.8% (inactive)
4,CCCCOC(=O)c1ccccc1O,93.2% (inactive)
5,Cc1csc(NC(c2ccccc2)c2c(C)nc3ccccn23)n1 (stereo unspecified),111% (inactive)
6,O=C(c1ccc(F)c(F)c1Nc1ccc(I)cc1F)N1CC(O)([C@@H]2CCCCN2)C1,-18.9% (active)
7,C=C1C(=O)O[C@H]2[C@H]1CC/C(COC(=O)/C=C/c1c[nH]c3ccccc13)=C\CC[C@@]1(C)O[C@@H]21,-18.7% (active)
8,COc1cc2c(Nc3ccc(NC(=O)Nc4ccc(Cl)c(C(F)(F)F)c4)c(Cl)c3)ncnc2cc1OCCCN1CCN(C)CC1,-56.4% (active)
9,CC1CC2Oc3ccc(Cl)cc3C(=O)N2O1 (stereo unspecified),110% (inactive)
10,COc1ccc(CN(c2ccc(C)cc2)C2OC(=O)c3ccccc32)cc1OC (stereo unspecified),96.9% (inactive)
11,CCOC(=O)c1c(C)nc2ccccc2c1/C=C/c1cccs1,87.3% (inactive)
12,COc1cc2c(c(OC)c1)C1c3cc(OC)ccc3NC(=O)N1CC2 (stereo unspecified),66.3% (inactive)
13,COC(=O)c1ccc2[nH]c(O)c(C(=Nc3ccc(N(C)C(=O)CN4CCN(C)CC4)cc3)c3cccc(OC)c3)c2c1,-35.9% (active)
14,COc1ccc(C/C(C)=C(/c2ccc(OCCN(C)C)cc2)c2ccc(OC(=O)NCc3ccccc3)cc2)cc1,45.1% (inactive)
15,COc1nc2c(cc1S(=O)(=O)c1ccccc1)CCc1c-2cnn1-c1ccccc1,58.7% (inactive)
16,CCC(=O)Nc1nnc(Cc2ccc(OC)c(OC)c2)s1,53.2% (inactive)
17,Cc1cc(Cl)ccc1Nc1nc(C(F)(F)F)ccc1C(=O)N/N=C/c1ccc(N(C)C)cc1,12.4% (inactive)
18,CC(C)(C)OC(=O)N1C/C(=C\c2cccs2)C(=O)/C(=C/c2cccs2)C1,96.7% (inactive)
19,Cc1cccc(-[n+]2noc(N)n2)c1,30.8% (inactive)
20,CC1(C)OC2COC3(C(=O)O)OC(C)(C)OC3C2O1 (stereo unspecified),106% (inactive)
21,Brc1cnc2[nH]cc(-c3nnc(-c4ccccc4)o3)c2c1,94.5% (inactive)

row,SMILES,growth
1,O=[N+]([O-])c1cccc(/C=N\Nc2ccccc2)c1,20.1% (inactive)
2,Cn1cc(-c2ncnc3ccc(-c4cnc(Cl)c(NS(C)(=O)=O)c4)cc23)c2ccccc21,17.9% (inactive)
3,COc1cc(/C=C2\CN(S(=O)(=O)c3ccccc3)C/C(=C\c3cc(CN4CCCCC4)c(O)c(OC)c3)C2=O)cc(CN2CCCCC2)c1O,-37.6% (active)
4,CC(=O)CC[C@H]1C(=O)N[C@@H](C(C)C)C(=O)N[C@@H](Cc2cc(O)cc(F)c2)C(=O)N2CCC[C@H](N2)C(=O)O[C@H](/C(C)=C/C=C/C(=O)OC(C)(C)C)C/C=C/C=C/[C@H](O)[C@H](C)[C@H]1O,56% (inactive)
5,N#Cc1ccc2nc[nH]c2c1,101% (inactive)
6,CCOC(=O)n1cc(-c2nonc2-c2cn(C(=O)OCC)c3ccc(Br)cc23)c2ccccc21,93.9% (inactive)
7,O=C1N=c2cc3c(cc2=C/C1=C/c1sc(=S)n(CCc2ccc(O)cc2)c1O)OCCO3,48.1% (inactive)
8,COc1ccc(C(=O)NC(=O)Nc2ccc3c(c2)NC(=O)/C3=C\c2[nH]c(C)c(C(=O)O)c2C)cc1,95.2% (inactive)
9,COc1cc(/C=N/Nc2ncnc3c2c(C)nn3-c2ccc(F)cc2)ccc1O,98.3% (inactive)
10,O=C(CCN1CCCC1)Nc1ccc2c(NCCCc3ccccc3)c3ccccc3nc2c1,-55.6% (active)
11,C=C1CCC2C3(C)COC(c4ccccc4)OC3CCC2(C)C1C/C=C1/C(=O)OCC1OC(C)=O (stereo unspecified),56% (inactive)
12,COCCOC(=O)COc1ccc(OC)cc1,90.7% (inactive)
13,CN1CCC(=C2c3ccccc3C=Cc3ccccc32)CC1,85.1% (inactive)
14,COc1ccc2c(c1)cn1c3ccc(OC)cc3[nH]c(=O)c21,-53.8% (active)
15,COC(=O)OC1C(O[C@H]2C[C@H]3[C@@H]4CC=C5C[C@@H](O)CC[C@]5(C)[C@H]4CC[C@]3(C)[C@H]2[C@H](C)C(=O)CCC(C)C)OCC(O)C1OC1OCC(O)C(O)C1OC(=O)c1ccc(OC)cc1 (stereo partly specified),-22.3% (active)
16,CC1(C)C(N)=Nc2cc(OCCCN3Cc4ccc(OCCc5cn(CC(=O)N6CCC(CCN7CCCC7)CC6)nn5)cc4C3)c(OCC3CC3)cc21,97.3% (inactive)
17,O=C1C=CC(=CC=C2C=CN(CCCCCCCCCCCO)C=C2)C=C1,4.05% (active)
18,O=C(CSCC(=O)N/N=C/c1ccccc1O)N/N=C\c1ccccc1O,-32.8% (active)
19,Nc1nc(Cl)cc(NCc2ccc(CNc3cc(Cl)nc(N)n3)cc2)n1,78.7% (inactive)
20,COc1ccc(CNc2c3ccccc3nc3ccc(OC)cc23)cc1,-20.7% (active)
21,c1csc(-c2[nH]nc3c2CCc2ccccc2-3)c1,132% (inactive)

row,SMILES,growth
1,Cc1cc(Cl)nc(N(CCCNc2ccnc3cc(Cl)ccc23)Cc2ccco2)n1,-35.9% (active)
2,Clc1ccc2c(NCCCCNc3nc(N4CCCCC4)nc4ccccc34)ccnc2c1,-69% (active)
3,CC[C@H]1OC(=O)[C@H](C)[C@@H](O[C@H]2C[C@@](C)(OC)[C@@H](O)[C@H](C)O2)[C@H](C)[C@@H](O[C@@H]2O[C@H](C)C[C@H](N(C)C)[C@H]2O)[C@](C)(OC)C/C(C)=C2/O[C@@]1(C)C=C2C,41.4% (inactive)
4,COc1ccc2nc3cc(Cl)ccc3c(N3CCN(c4nccc(Nc5ccccc5)n4)CC3)c2c1,73.8% (inactive)
5,COC(=O)[C@]1(C)CCC[C@]2(C)[C@H]3C[C@@H]4[C@H]5[C@@H]6CC/C(=N\OCC/C(N)=N/O)[C@H]5[C@@]3(CC[C@H]21)CC4(C(C)C)O6,30.6% (inactive)
6,Cc1[nH]c(C(=O)Nc2ccc(C(=O)NCCN)cc2OC(C)C)c(Cl)c1Cl,-21.3% (active)
7,Cc1ccccc1/C=C/C(=O)c1cccc(OCCCCOc2cccc(C(=O)/C=C/c3ccccc3C)c2)c1,81.8% (inactive)
8,CN1CCN(c2nc3scc(-c4ccccc4)c3c(=O)[nH]2)CC1,90.8% (inactive)
9,COc1ccc(/C=C2\CCC3C(CCCC34OCCO4)C2=O)cc1 (stereo unspecified),78.3% (inactive)
10,COP(=O)(OC)C(c1ccccc1)(c1ccccc1)c1ccccc1,45.3% (inactive)
11,Nc1c(Br)cc(O)c2c1C(=O)c1ccccc1C2=O,41.9% (inactive)
12,Nc1ccc(C2c3ccccc3Oc3ccccc32)cc1,115% (inactive)
13,CC(C)c1ncc(CO)n1Cc1c(Cl)cccc1Cl,98.7% (inactive)
14,CCN1CCN(C(=O)[C@@]2(C)CC[C@]3(C)CC[C@]4(C)C(=CC(=O)[C@@H]5[C@@]6(C)CC[C@H](OCCC#N)C(C)(C)[C@@H]6CC[C@]54C)[C@@H]3C2)CC1,90.3% (inactive)
15,CC/C=C\C[C@H](O)C/C=C1/C(=O)C=C[C@@H]1C/C=C\CCCC(=O)O,75.2% (inactive)
16,Cc1ccc(S(=O)(=O)Nc2ccccc2)cc1N,96% (inactive)
17,COc1cccc(/C=C2\COc3ccc(O)cc3C2=O)c1,-20.1% (active)
18,COc1cc2c(cc1OCCCN1CCN(c3ncnc4ccccc34)CC1)N=CC1CCCN1C2=O (stereo unspecified),-53.2% (active)
19,COc1cccc(C(=O)NCCCNc2cc(-c3cn(-c4ccccc4)nc3-c3cccc(OC)c3)ccn2)c1,22.7% (inactive)
20,Oc1ccc(/C=N/NC(=S)Nc2ccccc2)nc1,-8.79% (active)
21,COc1cc2c(c(OC)c1)C1c3ccccc3NC(=O)N1CC2 (stereo unspecified),-3.91% (active)

row,SMILES,growth
1,COC(=O)/C(CCC=C(C)C)=C1\[C@@H](OC(C)=O)C[C@@]2(C)[C@H]1C[C@@H](O)[C@H]1[C@@]3(C)CC[C@H](NCCO)[C@@H](C)[C@@H]3CC[C@@]12C,96.4% (inactive)
2,CC(C)CCSc1nc(NNC(N)=O)c(C#N)c(-c2ccccc2)n1,99.8% (inactive)
3,CC1=C2[C@@H](CC1)[C@]1(C)O[C@@](C3CCCCC3)(C[C@H]1OC(=O)CO)[C@H]2OC(=O)/C=C/c1ccccc1,82.5% (inactive)
4,Oc1c(C(Nc2ccccn2)c2cccc(Oc3ccccc3)c2)ccc2cccnc12 (stereo unspecified),-51.9% (active)
5,CC(=O)C1=C(O)C=C2Oc3c(C(=O)/C=C/c4cc(Cl)cc(Cl)c4)c(O)c(C)c(O)c3[C@]2(C)C1=O,-34.8% (active)
6,C=CCCCCCCCCCOC(C)=O,120% (inactive)
7,Cc1ccc(-c2csc(N(C(=O)N3CCN(c4cc5c(cc4F)c(=O)c(C(=O)O)cn5C4CC4)CC3)c3ccccc3)n2)cc1,1.91% (active)
8,O=C1/C(=C\c2cccn2Cc2ccc(F)cc2)c2ccccc2N1c1c(Cl)cccc1Cl,96.5% (inactive)
9,COc1ccc(NC(=O)CSc2nnc(-c3cc(-c4ccc(S(N)(=O)=O)cc4)nc4ccccc34)n2-c2ccccc2)cc1,65.1% (inactive)
10,COc1cccc(-c2nn(-c3ccccc3)cc2-c2ccnc(-c3cccnc3)c2)c1,56.8% (inactive)
11,FC(F)(F)c1cn(CCN2CCOCC2)c2ncnc(Cl)c12,-68.6% (active)
12,NCCOc1ncccc1/C=C1\C2C=CC=CC2C2C=CC(F)=CC12 (stereo unspecified),-24.3% (active)
13,CC(C)C(C)C(N)C(=O)O (stereo unspecified),97.9% (inactive)
14,N=C(N)c1ccc(-c2ccc(-c3ccc(Cl)cc3Cl)s2)cc1F,-49.7% (active)
15,CC1(O)CCC2CC3OC3(C)CCC3OC3(C)C(O)CC1C2(C)C (stereo unspecified),137% (inactive)
16,COc1ccc2[nH]c(O)c(/C=c3/cc4c(c(-c5ccc(F)c(OC)c5)n3)=Nc3ccccc3-4)c2c1,47% (inactive)
17,COc1cc(CCc2cc(NC(=O)c3ccc(N4C[C@@H](C)N[C@@H](C)C4)cc3)n[nH]2)cc(OC)c1,12.5% (inactive)
18,Fc1ccc2nc(-c3ccc(-c4noc(-c5ccc(Cl)cc5)n4)cc3)[nH]c2c1,88.7% (inactive)
